Screens deposited in PubChem by National Center for Advancing Translational Sciences (NCATS).
PLK1 PBD block: PLK1 (human) polo-box domain binding inhibition | Potency, µM, inactives show max response, negative = inhibition, usual class: inhibitors | P53350 | Plk1 PBD binding of FITC phosphopeptide, fluorescence polarization | AID 720504 | 360,000 compounds, 2.8% hits; also: series mostly up to about 57 µM; % is scaled to controls: 0 for no effect and ±100 for the full control effect; nearly all actives have a fitted effect of over 65% in size
JMJD2A Tudor: inhibitors of human JMJD2A Tudor domain | Potency, µM (top dose mostly 114 µM), for the others: at the highest dose activity change, negative = inhibition, most hits filed as inhibitors | O75164 | AID 504339 | 390,000 compounds, 4.4% hits | AlphaScreen JMJD2A-Tudor / H3K4me3 peptide binding; also: % is scaled to controls: 0 for no effect and ±100 for the full control effect; nearly all actives have a fitted effect of over 50% in size
VDR inh: inhibitors of human vitamin D receptor; VDR-SRC2-3 peptide fluorescence polarization, 2 h; P11473; AID 504847; 400,000 compounds, 0.93% hits; Potency, µM, without a hit: max response, negative = inhibition, hits mostly inhibitors; also: % is scaled to controls: 0 for no effect and ±100 for the full control effect
Target sequence (P11473 whole entry, looked up): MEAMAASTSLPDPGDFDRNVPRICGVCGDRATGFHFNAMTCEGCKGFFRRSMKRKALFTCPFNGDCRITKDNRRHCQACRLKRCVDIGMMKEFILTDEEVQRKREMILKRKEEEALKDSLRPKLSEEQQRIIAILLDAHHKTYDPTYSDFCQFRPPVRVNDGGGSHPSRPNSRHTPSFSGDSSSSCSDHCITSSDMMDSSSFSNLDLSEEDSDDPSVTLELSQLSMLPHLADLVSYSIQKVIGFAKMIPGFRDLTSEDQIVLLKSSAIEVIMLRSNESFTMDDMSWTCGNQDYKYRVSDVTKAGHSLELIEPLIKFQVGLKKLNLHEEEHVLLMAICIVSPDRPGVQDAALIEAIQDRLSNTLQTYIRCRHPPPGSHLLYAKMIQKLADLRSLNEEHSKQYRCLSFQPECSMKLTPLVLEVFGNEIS
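After 23 nl compound addition and a short centrifugation, plates sat for 2 hours at ambient temperature; polarization of fluorescence then indicated loss of VDR binding to peptide SRC2-3.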
BAZ2B block: BAZ2B (human) inhibition; Q9UIF8; AlphaScreen BAZ2B-H3K14Ac peptide displacement; Potency, µM (highest dose often 114 µM), inactives show top-dose activity change, negative = inhibition, actives largely listed as inhibitors; 360,000 compounds, 4.4% hits; AID 504333; also: % is scaled to controls: 0 for no effect and ±100 for the full control effect; nearly all actives have a fitted effect of over 60% in size
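In this displacement format the biotinylated H3(5-23) peptide acetylated at Lys14 serves as ligand at 50 nM, with BAZ2B at 50 nM in PBS pH 7.4 containing 0.01% Tween-20. Donor and acceptor beads are 10 ug/mL final.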
G9a inh: blocks human histone lysine methyltransferase G9a; Q96KQ7; G9a H3K9 monomethylation, AlphaScreen, 2 h; Potency, µM (top dose mostly 102 µM), for inactives: top-dose activity, negative = inhibition, actives largely listed as inhibitors; 350,000 compounds, 8.8% hits; AID 504332; also: % is scaled to controls: 0 for no effect and ±100 for the full control effect; nearly all actives have a fitted effect of over 75% in size
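Readings reflect AlphaScreen signal from monomethyl-H3K9 antibody detection. HMT at 20 nM; substrate b-H3K9 500 nM; cofactor SAM 20 uM; 2 h RT reaction; compounds tested as titrations in qHTS with 15 min preincubation.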
HP1b binding inh: inhibitors of HP1-beta chromodomain binding to methylated histone tails. AlphaScreen HP1-beta / biotin-H3K9me3 peptide binding. Potency, µM (series often up to 114 µM), inactives show top-dose activity change, negative = inhibition, most hits filed as inhibitors. 390,000 compounds, 0.56% hits. P83916; also: nearly all actives have a fitted effect of over 70% in size
Target sequence (P83916 whole entry, looked up): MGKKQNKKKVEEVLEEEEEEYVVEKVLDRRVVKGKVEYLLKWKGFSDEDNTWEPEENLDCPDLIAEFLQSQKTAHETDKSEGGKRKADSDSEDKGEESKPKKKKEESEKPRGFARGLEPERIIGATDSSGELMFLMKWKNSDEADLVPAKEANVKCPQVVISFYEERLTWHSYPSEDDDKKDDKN
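AlphaScreen: HP1-beta (50 nM) preformed 30 min with biotin-H3(1-18)K9me3 peptide (50 nM) in PBS pH 7.4, 0.01% Tween-20. Compound added for 30 min at RT, then streptavidin donor/nickel chelate acceptor beads (10 ug/mL) for 30 min.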
Numbers without * were called inactive; ? = inconclusive; . = no result shown; [ ] = dose if it differs, or a comment. In the library only some 11% were active in any assay of this set; here they are far more common. Calls follow the shape of the dose curve; as a rule, active = well fitted curve in the direction sought with a large enough effect; inconclusive = small, poorly fitted or top-dose-only effect, or another doubt; inactive = no such curve, though single readings can be large; an effect the other way counts as inactive or inconclusive. Potency is read from the fitted curve at half-maximal effect.

SMILES	PLK1 PBD block	JMJD2A Tudor	VDR inh	BAZ2B block	G9a inh	HP1b binding inh
N#C/C(C(=O)Nc1ccc(Cl)cc1)=C(/S)Nc1ccccc1	3.4µM*	20µM*	?	20µM*	1.6µM*	?
CCOc1ccccc1NC(=O)CSc1nc2cc(OC)c(OC)cc2c2nc(-c3ccccc3)nn12	.	-11%	?	.	-18%[59 µM]	3%
O=C(Nc1cccc(F)c1)c1ccc(Br)o1	-4%	-27%	-15%	-13%	28µM*	16%
CCOCCCn1c(=S)[nH]c2ncccc2c1=O	0%	22µM*	13%	-13%	56µM*	55%
Cc1ccc(CN2C(=O)N(c3ccc(C)c(Cl)c3)S(=O)(=O)c3ccccc32)cc1	.	?	18%	-18%	0%[59 µM]	38%
O=C(CCN1C(=O)c2ccccc2S1(=O)=O)Nc1ccc(Cl)cc1	3%	-11%	6%	-16%	.	60%
CCCCCCSc1ccc([C@H]2N[C@@](CC(C)C)(C(=O)OC)[C@H]3C(=O)N(C)C(=O)[C@@H]23)cc1OC	21µM*	?	-28%	-2%	9%[12.7 µM]	15%
CCOCCCNCc1ccc(OC)cc1	-10%	4µM*	16%	?	-21%[12.7 µM]	-30%
O=C1[C@@H]2Cc3c([nH]c4ccccc34)[C@@H](c3ccccc3)N2C(=O)[C@@H]2Cc3c([nH]c4ccccc34)[C@@H](c3ccccc3)N12	.	.	.	?	14µM*	.
CCCn1c(C(=O)OC)cc2c1ccn2-c1ccc(F)cc1	0%	?	13%	?	71µM*	-10%
COc1ccc(C2C(C(=O)c3ccco3)=C(O)C(=O)N2c2nnc(C)s2)cc1OC (stereo unspecified)	-7%	25µM*	18%	-3%	50µM*	-6%
O=C(CSC(=S)N1CCCCC1)Nc1ncc2c(n1)CCCC2=O	0%	-20%	10%	3%	.	10%
CCCC(=O)Nc1cc(C(=O)O)ccc1Sc1ccc(C)cc1	?	-12%	-9%	1%	45µM*	34%
Cc1ccc(-c2c(C)n3c4c(=O)n(C)c(=O)n(C)c4nc3n2-c2cccc(O)c2)cc1	.	-7%	15%	-8%	-40%[59 µM]	22%
CCc1cccc(N2C(=O)CSC23C(=O)Nc2ccccc23)c1 (stereo unspecified)	.	-1%	1%	-13%	-20%[59 µM]	31%
CCOC(=O)c1c(-c2ccccc2)csc1NC(=O)c1cc(-c2ccc(Br)cc2)on1	.	-6%	79µM*	-27%	6.3µM*	?
COc1ccc(N2CCN(C(c3ccccc3)c3nnnn3Cc3ccc(F)cc3)CC2)cc1 (stereo unspecified)	-7%	?	-5%	-50%	22µM*	-22%
O=C(Nc1nccs1)C1CCN(S(=O)(=O)c2cccnc2)CC1	2%	-13%	-1%	-3%	19%	37%
COc1ccccc1N1CCN(C(=O)c2ccc3[nH]c(C)c(C)c3c2)CC1	-9%	?	22%	?	40µM*	-23%[57 µM]
CCOC(=O)c1cnc(SC2CC(=O)N(c3ccc(OC)c(OC)c3)C2=O)nc1N (stereo unspecified)	-13%	-7%	-4%	13%	20µM*	19%
O=C(OCC(=O)c1ccc[nH]1)c1ccc(Cl)c(Cl)c1	-13%	-8%	0%	.	.	15%
CCc1cccc(CC)c1NC(=O)COn1nnc2ccc(C(F)(F)F)cc21	-10%	-2%	-3%	-2%	-16%	12%
O=C(O)/C=C/C(=O)NNC(=O)c1ccc(Br)cc1	-6%	-7%	-6%	-2%	25µM*	32%
CC1=C(C(=O)Nc2ccc(C(=O)N3CCN(c4cccc(Cl)c4)CC3)cc2)SCCO1	-6%	?	5%	?	45µM*	-7%
N#Cc1ccc(C=NN2CCCCCC2)cc1	-12%	35µM*	-7%	.	.	?
SMILES	PLK1 PBD block	JMJD2A Tudor	VDR inh	BAZ2B block	G9a inh	HP1b binding inh
O=C(COc1ccc(/C=N/NS(=O)(=O)c2ccccc2)cc1)NCc1ccccc1	-10%	-26%	-14%	-5%	7%[12.7 µM]	25%
Cc1cc(/C=C(/C#N)c2nc3ccccc3[nH]2)c(C)n1-c1cc(C(=O)O)cc(C(=O)O)c1	?	25µM*	-11%	40µM*	13µM*	?
CC1(C)C(=O)CC[C@@]2(C)C1CC(O)[C@@]1(C)C3=CC(=O)OC(c4ccoc4)[C@]3(C)CCC21 (stereo partly specified)	.	.	?	.	-6%[2.33 µM]	.
Cc1cccc2c(N=Nc3ccccc3)c(O)[nH]c12	-9%	-10%	-8%	3%	40µM*	7%
O=C1NC(Cc2ccc(O)cc2)c2nc3cc(F)c(F)cc3c(=O)n2-c2ncccc21 (stereo unspecified)	-16%	.	.	.	.	.
O=C(c1ccccc1[N+](=O)[O-])n1cnc2ccccc21	-5%	-26%	-18%	?	?	0%
CCS(=O)(=O)N1CCC2(CC1)OC(=O)C(C)=C2C(=O)NCc1ccccc1C	.	-11%	3%	6%	9%[59 µM]	13%
CC(=O)Nc1ccc(S(=O)(=O)Nc2nc3ccccc3nc2N2CCOCC2)cc1	-5%	-5%	?	.	.	35%
Cc1ccc(CSc2nnc(-c3cccnc3)n2N)cc1	-4%	-4%	10%	7%	22%[59 µM]	36%
CC(C)C[C@@H](CNCC(=O)[C@H](Cc1ccccc1)NC(=O)c1[nH]cnc1C(=O)N[C@@H](C)CN)NC(=O)c1nc[nH]c1C(=O)N[C@@H](C)C(=O)O	-22%	79µM*	-11%	.	.	55%
CCOC(=O)C1=C(N)n2c(s/c(=C\c3cccnc3)c2=O)=C(C#N)C1c1cccnc1 (stereo unspecified)	-3%	-20%[11.4 µM]	0%	.	.	53%
N#C/C(=C/c1cn(-c2ccccc2)nc1-c1cccc(S(=O)(=O)N2CCCC2)c1)C(=O)NCc1ccco1	?	-18%	-15%	-34%	50µM*	-2%
O=S(=O)(c1ccc2c(c1)OCCO2)N1CCN(S(=O)(=O)c2ccc3nc(Cl)c(Cl)nc3c2)CC1	.	-6%	.	.	.	.
COc1cc(C(=O)NC(=S)Nc2ccc(NC(=O)c3ccco3)cc2)cc(OC)c1OC	-3%	-10%	8%	-6%	-44%	7%
CN1C(=O)c2ccccc2C(C(=O)O)C1c1cn(C)c2ccccc12 (stereo unspecified)	?	45µM*	?	0%[57.1 µM]	-14%	?
CN(C)CCCN1C(=O)C(O)=C(C(=O)c2cccs2)C1c1cccc([N+](=O)[O-])c1 (stereo unspecified)	.	.	.	-39%	16%[59 µM]	.
Cc1ccccc1OCCn1c(=S)[nH]c2ccccc21	-22%	-31%	0%	-31%	40µM*	29%
CCC(=O)N1CCc2cc(Br)cc(S(=O)(=O)CCC(=O)N3CCN(c4cccc(C(F)(F)F)c4)CC3)c21	.	-8%	-5%	-2%	-31%[59 µM]	7%
C/C(=N/NC(=O)c1cc(O)c(O)c(O)c1)c1ccc([N+](=O)[O-])cc1	?	45µM*	-11%	40µM*	7.1µM*	?
C/C(N)=C(/C#N)C(=O)CSc1nnc(Nc2c(C)cccc2C)s1	-20%	56µM*	-8%	-3%	32µM*	?
